Test results from PubChem BioAssay (NCATS).
Records with an inconclusive call do not appear. Calls of active or inactive are those of the source. Calls come from the whole dose curve; as a rule, active = well fitted curve in the direction sought with a large enough effect; inconclusive = small, poorly fitted or top-dose-only effect, or another doubt; inactive = no such curve, though single readings can be large; an effect the other way counts as inactive or inconclusive.

Columns and labels:
[1] = target: ATP-dependent 6-phosphofructokinase (Trypanosoma brucei brucei) (UniProt O15648); assay: qHTS Assay to Find Inhibitors of T. brucei phosphofructokinase: hit validation (AID 492961)
In short: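 Luminescence from ADP-Glo reports ADP generated as T. brucei PFK (1.25 nM) phosphorylates 0.5 mM fructose-6-phosphate using 0.1 mM ATP. Reactions ran 45 min at room temperature, pH 8.0.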

[2] = target: Luciferin 4-monooxygenase (Photinus pyralis) (UniProt P08659); assay: Biochemical firefly luciferase enzyme assay for NPC (AID 624030);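 note: purified P. pyralis luciferase at 10 nM with luciferin and ATP substrate; nearly all actives have a fitted effect of over 70% in size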
In short: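 Purified P. pyralis luciferase at 10 nM in 50 mM Tris Acetate (final), luminescence read within 5 minutes of enzyme addition to compounds. Activity normalised to PTC124 versus DMSO; concentration-response curves classed by r2, magnitude and activity.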

7G8 = assay: qHTS profiling for inhibitors of Plasmodium falciparum proliferation (AID 504749); note: nearly all actives have a fitted effect of over 60% in size; note: potency is the fitted concentration of half-maximal effect; conditions: P. falciparum in erythrocytes, SYBR Green DNA, 72 h; series mostly up to 28.7 µM
In short: (§1)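 Each compound contacts P. falciparum-infected red blood cells for 72 h at 37 C; lysis buffer (Tris, EDTA, saponin, Triton X, SYBR Green I) is added and fluorescence measured next morning; values normalized to controls.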

CP192 = assay: as above; conditions: P. falciparum in erythrocytes, SYBR Green DNA, 72 h; series mostly up to 28.7 µM
In short: as §1

CP201 = assay: as above; conditions: P. falciparum in erythrocytes, SYBR Green DNA, 72 h; series mostly up to 28.7 µM
In short: as §1

CP203 = assay: as above; conditions: P. falciparum in erythrocytes, SYBR Green DNA, 72 h; series mostly up to 28.7 µM
In short: as §1

CP211 = assay: as above; conditions: P. falciparum in erythrocytes, SYBR Green DNA, 72 h; series mostly up to 28.7 µM
In short: as §1

CP262 = assay: as above; conditions: P. falciparum in erythrocytes, SYBR Green DNA, 72 h; series mostly up to 28.7 µM
In short: as §1

CP305 = assay: as above; conditions: P. falciparum in erythrocytes, SYBR Green DNA, 72 h; series mostly up to 28.7 µM
In short: as §1

CP315 = assay: as above; conditions: P. falciparum in erythrocytes, SYBR Green DNA, 72 h; series mostly up to 28.7 µM
In short: as §1

CP325 = assay: as above; conditions: P. falciparum in erythrocytes, SYBR Green DNA, 72 h; series mostly up to 28.7 µM
In short: as §1

Dd2 = assay: as above; conditions: P. falciparum in erythrocytes, SYBR Green DNA, 72 h; series mostly up to 28.7 µM
In short: as §1

FAB9 = assay: as above; conditions: P. falciparum in erythrocytes, SYBR Green DNA, 72 h; series mostly up to 28.7 µM
In short: as §1

JCK = assay: as above; conditions: P. falciparum in erythrocytes, SYBR Green DNA, 72 h; series mostly up to 28.7 µM
In short: as §1

PC49 = assay: as above; conditions: P. falciparum in erythrocytes, SYBR Green DNA, 72 h; series mostly up to 28.7 µM
In short: as §1

[3] = qHTS for Inhibitors of Plasmodium falciparum (DD2) proliferation (AID 504314); note: potency is the fitted concentration of half-maximal effect
In short: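 P. falciparum Dd2 is grown in erythrocytes with test compound for 72 h at 37C under 5% CO2. Growth is scored by SYBR Green I fluorescence after detergent lysis, relative to artemisinin (0.29 uM) and DMSO controls.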

[4] = qHTS for Inhibitors of Plasmodium falciparum (GB4) proliferation (AID 504315); note: nearly all actives have a fitted effect of over 50% in size; note: potency is the fitted concentration of half-maximal effect
In short: (§2)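 Parasite growth measured as SYBR Green DNA fluorescence (ex 485, em 535 nm) after overnight lysis following 72 h culture at 37 °C, 0.3% parasitemia, 2.5% hematocrit. Values normalized against DMSO and 0.29 uM artemisinin controls, with plate-stack correction.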

[5] = qHTS for Inhibitors of Plasmodium falciparum (7G8) proliferation (AID 504316); note: nearly all actives have a fitted effect of over 65% in size; note: potency is the fitted concentration of half-maximal effect
In short: as §2

[6] = qHTS for Inhibitors of Plasmodium falciparum (HB3) proliferation (AID 504318); note: nearly all actives have a fitted effect of over 60% in size; note: potency is the fitted concentration of half-maximal effect
In short: as §2

[7] = qHTS for Inhibitors of Plasmodium falciparum (CP250) proliferation (AID 504320)
In short: as §2

Measured: Potency

Sequence of Luciferin 4-monooxygenase (Photinus pyralis) (P08659 whole entry, looked up): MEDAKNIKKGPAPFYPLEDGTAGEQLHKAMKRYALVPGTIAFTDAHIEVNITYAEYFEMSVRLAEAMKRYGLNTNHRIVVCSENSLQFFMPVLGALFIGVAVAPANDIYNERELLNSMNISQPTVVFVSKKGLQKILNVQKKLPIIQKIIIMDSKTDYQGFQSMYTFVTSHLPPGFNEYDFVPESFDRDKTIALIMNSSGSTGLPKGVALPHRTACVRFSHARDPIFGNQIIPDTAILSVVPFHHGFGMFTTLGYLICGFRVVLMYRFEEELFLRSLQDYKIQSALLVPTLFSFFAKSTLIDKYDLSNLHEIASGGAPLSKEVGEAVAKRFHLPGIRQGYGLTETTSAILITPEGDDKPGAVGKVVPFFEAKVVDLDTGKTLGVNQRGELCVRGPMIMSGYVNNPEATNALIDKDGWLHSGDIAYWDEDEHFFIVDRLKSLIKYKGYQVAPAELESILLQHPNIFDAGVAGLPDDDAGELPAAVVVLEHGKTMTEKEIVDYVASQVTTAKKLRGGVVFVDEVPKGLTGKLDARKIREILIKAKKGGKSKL
Sequence of ATP-dependent 6-phosphofructokinase (Trypanosoma brucei brucei) (O15648 whole entry, looked up): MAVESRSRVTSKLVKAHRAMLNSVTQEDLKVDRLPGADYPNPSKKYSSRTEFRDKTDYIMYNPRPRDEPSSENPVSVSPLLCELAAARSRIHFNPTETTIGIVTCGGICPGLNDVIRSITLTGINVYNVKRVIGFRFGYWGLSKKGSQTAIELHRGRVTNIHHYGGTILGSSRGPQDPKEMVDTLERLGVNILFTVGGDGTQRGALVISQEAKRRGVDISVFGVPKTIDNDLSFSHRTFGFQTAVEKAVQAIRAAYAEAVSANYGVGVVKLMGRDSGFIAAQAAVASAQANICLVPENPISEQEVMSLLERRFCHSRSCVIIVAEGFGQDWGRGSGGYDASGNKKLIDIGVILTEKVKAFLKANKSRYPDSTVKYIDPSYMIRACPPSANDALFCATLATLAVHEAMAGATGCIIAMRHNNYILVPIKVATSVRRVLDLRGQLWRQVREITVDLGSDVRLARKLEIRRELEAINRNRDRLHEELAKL

CCC(=O)OC1C(N(C)C)CC(C)O[C@H]1O[C@H]1[C@H](C)[C@@H](O[C@H]2CC(OC)[C@@H](O)C(C)O2)[C@H](C)C(=O)O[C@@H](CC)[C@](C)(O)[C@@H](O)[C@H](C)C(=O)[C@@H](C)C[C@]1(C)O (stereo partly specified)
active: Dd2 12.6 µM
not listed: [3] | [4] | [5] | [6] | [7]
inactive: all other assays above

C=C1CC[C@H](O)C/C1=C/C=C1\CCC[C@]2(C)[C@@H]([C@H](C)CCCC(C)(C)O)CC[C@@H]12
active: 7G8 10 µM | Dd2 12.6 µM
not listed: PC49 | [3] | [4] | [5] | [6] | [7]
inactive: all other assays above

C[C@H]1Cc2c(COc3ccccc3)nc3c(c2CO1)CN(C(=O)c1ccco1)CC3
inactive: [3]

C=CCN1CC(C(=O)N(CCCN(C)C)C(=O)NCC)CC2c3cccc4[nH]cc(c34)CC21 (stereo unspecified)
active: 7G8 10 µM | Dd2 8.91 µM
not listed: [2] | CP203 | [3] | [4] | [5] | [6] | [7]
inactive: all other assays above

CC#CCN1c2ccccc2[C@]23C[C@@H](C(=O)OC)N(S(=O)(=O)c4ccc5c(c4)OCCN5C)C2=NC(C(=O)OC)=C(C(=O)OC)[C@H]13
inactive: [3]

O=C(O)C[CH2][Ge](=[O])[O][Ge](=[O])[CH2]CC(=O)O
not listed: [3] | [4] | [5] | [6] | [7]
inactive: all other assays above

CCN(CC)CCOCCOC(=O)C(CC)(CC)c1ccccc1 (tested in a mixture with another compound)
active: 7G8 5.62 µM | CP203 4.26 µM | CP305 8.49 µM | Dd2 0.891 µM
inactive: [1] | [2] | CP192 | CP262 | CP315 | FAB9 | JCK

Cc1ccc(S(=O)(=O)N2CCc3nc(COc4ccccc4)c4c(c3C2)CO[C@@H](C)C4)cc1
inactive: [3]

C=C1CC[C@H](O)C/C1=C/C=C1\CCC[C@]2(C)[C@@H]([C@H](C)CC[C@@H](O)C(C)(C)O)CC[C@@H]12
active: 7G8 8.91 µM
not listed: Dd2 | JCK | [3] | [4] | [5] | [6] | [7]
inactive: all other assays above

CC1=C[C@@H](O)CC(C)(C)[C@@H]1/C=C/C(C)=C/C=C/C(C)=C/C=C/C=C(C)/C=C/C=C(C)/C=C/C1=C(C)C[C@H](O)CC1(C)C
active: 7G8 10 µM | Dd2 12.6 µM | PC49 10 µM
not listed: FAB9 | JCK | [3] | [4] | [5] | [6] | [7]
inactive: all other assays above

COc1ccc(CC(C)NCC(O)c2ccc(O)c(NC=O)c2)cc1 (stereo unspecified)
inactive: [1] | [2]

Oc1cc2cc(CCN3CCN(c4nsc5ccccc45)CC3)c(Cl)cc2[nH]1
active: 7G8 6.31 µM
not listed: [3] | [4] | [5] | [6] | [7]
inactive: all other assays above

C[C@@H]1CC[C@H]2C(=O)N(Cc3ccc(Cl)cc3)C[C@H](O)CN2[C@@H]1c1ccc(Br)cc1
active: [3] 1.69 µM

CC(=O)[C@@H]1[C@@H](C)N(Cc2ccccc2)C(=O)N[C@H]1c1cccc(C(F)(F)F)c1
inactive: [3] | [4] | [5] | [6]

CCCC[C@]12Cc3c(ccc4ccccc34)[C@H](O1)C1=C(O2)C(=O)c2ccccc2C1=O
active: [3] 1.69 µM | [4] 1.69 µM | [5] 1.51 µM | [6] 1.51 µM

CC#CCN1C(=O)N[C@@H](c2ccccc2)C(C(=O)OC)=C1C
inactive: [3] | [4] | [5] | [6]

COC/C=C/C1=CC2=CC(=O)C(C)(OC(=O)c3cnc4ccccc4n3)C(=O)C2=CN1CCc1c[nH]c2ccccc12 (stereo unspecified)
inactive: [3] | [4] | [5] | [6]

CC(=O)C1=C(C)N(Cc2ccccc2)C(=O)N[C@H]1c1cccc(F)c1
inactive: [3] | [4] | [5] | [6] | [7]

CCOC(=O)NN=C1C[C@@H](O)[C@@H](O)[C@@H]2[C@H]3C(=O)N(C4CCCCC4)C(=O)[C@@H]3CC[C@@H]12
inactive: [3] | [4] | [5] | [6] | [7]

CCCCC1=CC2=CC(=O)C(C)(OC(=O)CC)C(=O)C2=CN1CCCOC(C)C (stereo unspecified)
inactive: [3] | [4] | [5] | [6] | [7]
